From publication PMC5540273 (PLoS ONE, 2017)

system: p38-delta; conditions: concentration: 1 μM, replicates: in singlicate; n = 1
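Note: KINOMEscan kinase panel screen.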

Structure (SMILES) | %Inh
CC(C)(C)c1ccc2nccc(Nc3cccc(O)c3)c2c1 [GW856795] | 12%
COc1cc(Nc2nccc(-c3c(-c4cccc(NC(=O)c5c(F)cccc5F)c4)nn4ccccc34)n2)cc(OC)c1OC [GSK323521] | 43%
O=c1[nH]cc(-c2ccc(N3CCOCC3)cc2)c2sc(-c3cn[nH]c3)cc12 [GSK2276055] | 41%
COc1cccc(-c2ccc3c(NC(=O)C4CC4)n[nH]c3n2)c1 [SB-710903] | 40%
Nc1ncc(-c2cccnc2)c2scc(-c3ccc4c(c3)CCN4C(=O)Cc3ccccc3)c12 [GSK683281] | 71%

system: T1, p38-gamma; conditions: concentration: 1 μM, replicates: in singlicate; n = 1
T1 construct: gene MAPK12

Structure (SMILES) | %Inh
O=C(Nc1cccc(-c2nn3ccccc3c2-c2ccnc(Nc3cccc(F)c3)n2)c1)c1c(F)ccc(F)c1Cl [GSK357952] | 0%
c1ccc(-c2cnc3nccnn23)cc1 [AH20685] | 0%
CN(c1ccc(NC(=O)Nc2cc(C(F)(F)F)ccc2F)cc1)c1ccnc(Nc2ccc(S(N)(=O)=O)cc2)n1 [GW809893] | 85%
O=C(Nc1n[nH]c2cc(-c3ccoc3)ccc12)C1CC1 [SB-738481] | 1%
C[C@@H]1CC[C@@H](C(=O)Nc2ccccc2)CN1c1cc(-c2ccc3c(N)n[nH]c3c2)nc(N)n1 [GSK2286062] | 46%
O=C(Nc1cccc(-c2nn3ncccc3c2-c2ccnc(Nc3ccccc3)n2)c1)c1c(F)cccc1F [GSK198271] | 0%
COc1cccc(NC(=O)NC2CCN(c3ccnc(Nc4cc(OC)c(OC)c(OC)c4)n3)C2)c1 (stereo not drawn) [GSK1379763] | 4%
